Hit rate of the full screen: of about 330,000 compounds, about 7,300 (2.2%) were called active. This is one part of a sample in which actives are shown more often than they occur.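 Rule for the calls: active = inhibition of at least 40%; inactive = the rest.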
Assay: growth inhibitors of tim10-1 mutant yeast, primary screen, luminescence, uHTS (AID 463190);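 note: mutant grown at 25 °C; 0% = DMSO wells with yeast and 100% = wells holding no yeast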
Details: S. cerevisiae tim10-1 ts strain growth, BacTiter-Glo, 24 h; at 20 µM; active compounds read high

Row | Compound | inhibition
1 | Cc1ccccc1/C=C\c1nc(O)c([N+](=O)[O-])c(=O)[nH]1 | -8.34% (inactive)
2 | Cc1cc(C)c2c(n1)sc1c(=O)n(-c3ccccc3)c(=O)[nH]c12 | 4.48% (inactive)
3 | CCOc1cccc(=O)c2c(C)n(CC3CCCO3)c(C)c12 (stereo not drawn) | 1.25% (inactive)
4 | CCOc1ccc(CN2CCN(Cc3ccon3)CC2CCO)cc1 (stereo not drawn) | 9.62% (inactive)
5 | O=C(CCl)Nc1cccc(CP(=O)(c2ccccc2)c2ccccc2)c1 | 9.52% (inactive)
6 | COc1ccccc1/C=C/C1=NC(=C\N(C)C)/C(=O)O1 | 21% (inactive)
7 | CCOC(=O)Cc1csc(NC(=O)CSc2ccc(Br)cc2)n1 | 46.9% (active)
8 | CC(=O)Nc1ccc(C(=O)NNC(=O)CCCCC(=O)NNC(=O)c2ccc(NC(C)=O)cc2)cc1 | 10.6% (inactive)
9 | Cc1cccc(OCC(=O)Nc2ccc(NC(=O)c3ccco3)c(C)c2)c1 | 1.89% (inactive)
10 | COc1ccc(/C=C2/C(=O)N(c3ccccc3)N=C2C)c(OC)c1 | 28.4% (inactive)
11 | Cn1cccc1C(C#N)c1ccccc1C#N (stereo not drawn) | 10.1% (inactive)
12 | CSc1ccc(S(=O)(=O)NC2CCCCC2)cc1 | 45.6% (active)
13 | Cc1cccc(NC(=O)c2cc([N+](=O)[O-])ccc2N2CCN(C)CC2)c1 | 10% (inactive)
14 | CCc1ccc2nc(N(CCCN(C)C)C(=O)c3ccc4c(c3)OCCO4)sc2c1 | 16% (inactive)
15 | COc1cccc(CNC(=O)C2CCN(S(=O)(=O)c3cccc4cccnc34)CC2)c1 | 13.9% (inactive)
16 | CCCCn1c(SCC(=O)N2CCOCC2)nc2c1c(=O)n(C)c(=O)n2C | 0.276% (inactive)
17 | CCOC(=O)C1CCN(CCC(=O)Nc2cccc(C)c2)CC1 | 11.5% (inactive)
18 | CC(C)(CCl)C(=O)Nc1ccc(Sc2ccc(F)cc2)cc1 | 53.5% (active)
19 | Cc1ccc(Nc2nc(-c3ccc(O)cc3O)cs2)nc1 | 43.9% (active)
20 | Cc1ccc(C)c(N2CCN(C(=O)CCCCCn3c(=S)[nH]c4ccc(N5CCOCC5)cc4c3=O)CC2)c1 | 0.092% (inactive)
21 | CCOC(=O)c1cnc(SCc2nc(N)nc(Nc3ccc(OC)cc3)n2)nc1N | 17.6% (inactive)
22 | O=C(Nc1cccc([N+](=O)[O-])c1)N1CCc2ccccc2C1 | 13.3% (inactive)
23 | CNC(=O)C1CC(=O)N(Cc2ccc3c(c2)OCO3)C(=Nc2ccc(F)cc2)S1 (stereo not drawn) | -3.7% (inactive)

From PubChem BioAssay AID463190 (Sanford-Burnham Center for Chemical Genomics, 2010)
